Measured values taken from PubChem BioAssay AID743286 (National Center for Advancing Translational Sciences (NCATS), 2014).
Hit rate of the full screen: of about 1,100 compounds, about 340 (31%) were called active. About 40% were inconclusive and are not listed. Not all results are given here. Values without a mark were called inactive. Calls come from the whole dose curve; as a rule, active = well fitted inhibition curve with a large enough effect; inconclusive = small, poorly fitted or top-dose-only effect; inactive = flat fitted curve, though single readings scatter.

Molecular target: Phosphatidylinositol 5-phosphate 4-kinase type-2 alpha (Homo sapiens) (UniProt P48426)
Assay: qHTS for Inhibitors of PI5P4K: Confirmation in Primary Assay; note: nearly all actives have a fitted effect of over 65% in size
Conditions: PI5P4Kalpha enzyme, ADP-Glo luminescence, 60 min; series mostly up to 76.9 µM; activity change, negative = inhibition: at the top concentration
Excerpt: In addition to finding PI5P, we discovered the type II phosphatidylinositol 5-phosphate 4-kinase (PI5P4K) family (alpha, beta, gamma isoforms) that catalyze the conversion of PI5P to PI(4,5)P2. Alternatively, PI(4,5)P2 can also be synthesized through phosphatidylinositol-4-phosphate (PI4P) by the type I phosphatidylinositol 4-phosphate 5-kinases (PI4P5K). These PI5P4K enzymes therefore represent one way by which cells can regulate endogenous PI5P levels and play important roles in insulin signaling and in stress responses. […] A qHTS PI5P4K-alpha ADP-Glo assay was developed to identify specific modulators of human PI5P4K, phosphatidylinositol-5-phosphate 4-kinase (Type II PIPK). This assay was screened against the MLSMR containing ~400,000 small molecules (PubChem AID 652105). To confirm that the hits were not interacting with the detection enzyme system, a 1536-well counterscreen against the ADP-Glo kit (Promega) was utilized, as described in Davis et al., 2013 [1]. Davis et al., PLoS One. 2013;8(1):e54127. NIH Chemical Genomics Center [NCGC] NIH Molecular Libraries Probe Centers Network [MLPCN] MLPCN Grant: MH096575 Assay Submitter (PI): Atsuo Sasaki, Beth Israel Deaconess Medical Center
2 microL of PI5P4Kalpha/substrate buffer (columns 1-2, 5-48) are dispensed into Greiner white solid bottom 1536-well assay plates; column 3 receives only PI5P4Kalpha buffer as 0x substrate controls; column 4 receives only substrate buffer as 0x PI5P4Kalpha controls. Final assay buffer consists of 0.038 M HEPES pH 7.4, 0.28 mM EGTA, 0.1% CHAPS, and 5% DMSO (final concentration). Compounds are then transferred via Kalypsys pin tool equipped with 1536-pin array (10 nL slotted pins, V&P Scientific, San Diego, CA). Following addition of compound, 1 microL of ATP (5 microM final concentration, all columns) is added to initiate the reaction. ATP is diluted in an assay buffer consisting of 0.02 M HEPES pH 7.4, 60 mM MgCl2, 15 microM ATP, and 0.1% CHAPS. The plates are then incubated at room temperature for 60 minutes. ADP-Glo reagent 1 is added (2 microL) and plates incubated for 45 minutes, before ADP-Glo reagent 2 (4 microL) is added and plates incubated for 30 minutes. They are then transferred to a ViewLux high-throughput CCD imager (PerkinElmer) wherein single end-point measurements of luminescence are acquired using a clear filter.
% is set by controls: 0 for no effect and ±100 for the full control effect; potency is the fitted concentration of half-maximal effect.

Phosphatidylinositol 5-phosphate 4-kinase type-2 alpha (Homo sapiens), sequence (P48426 whole entry, looked up): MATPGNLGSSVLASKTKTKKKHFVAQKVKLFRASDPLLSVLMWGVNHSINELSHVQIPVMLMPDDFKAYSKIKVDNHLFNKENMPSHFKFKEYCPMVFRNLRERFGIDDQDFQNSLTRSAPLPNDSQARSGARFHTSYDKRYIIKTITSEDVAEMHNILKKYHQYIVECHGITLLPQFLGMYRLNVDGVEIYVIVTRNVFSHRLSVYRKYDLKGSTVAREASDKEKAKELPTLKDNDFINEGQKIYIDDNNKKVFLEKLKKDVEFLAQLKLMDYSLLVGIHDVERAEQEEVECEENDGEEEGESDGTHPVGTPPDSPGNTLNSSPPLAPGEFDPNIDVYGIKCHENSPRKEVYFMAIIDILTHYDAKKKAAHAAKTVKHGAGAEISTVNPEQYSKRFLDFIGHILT

SMILES	Potency	activity change, negative = inhibition
N#CC1c2ccccc2-n2nncc2CN1Cc1cc(Cl)cc(Cl)c1 (stereo not given)	–	-12.5%
COC(=O)C1=C(c2ccc(F)cc2F)C[C@@H]2CC[C@H]1N2C(=O)NC1Cc2ccccc2C1	–	-0.214%
CCC(=O)Oc1ccc(C(=O)Nc2cccc(C(=O)c3ccccc3)c2)cc1	8.91 µM (active)	–
CC(C)NCC(O)c1ccc(C2CCCC2)cc1 (stereo not given)	–	-0.799%
COc1ccc(C(=O)C2CCCN(Cc3ccon3)C2)c(OC)c1 (stereo not given)	–	-2.13%
